Screening data (PubChem BioAssay)
AI-2 QS mod – Vibrio harveyi AI-2 quorum sensing modulators, primary screen, JMH597 strain, luminescence/OD600 ratio. Vibrio harveyi JMH597 AI-2 luminescence/OD600 ratio, 9 h; active compounds read low; strain lacks LuxN and CqsS sensors; 0 = neutral-control median. AID 2094, 2009. activity change, % at 7.5 µM. actives 0.4% (n = 300,000); in the data active = activity change below about -75%, passing the limit was not always enough; inconclusive = no clear call, values can overlap the other calls;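 also: luminescence divided by OD600 gain over 9 h not by final OD600 alone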
Mot1-301 SUMO – yeast Mot1-301 growth rescue at high temperature, primary screen, SUMOylation pathway inhibitor project, S. cerevisiae, ATP luminescence, 38.5C; S. cerevisiae Mot1-301 growth rescue; percent above DMSO median, 100 means doubled; growth rescue, % at 18.8 µM; actives 1% (n = 320,000); AID 2716, 2010;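 active = every valid replicate shows activation above 250% relative to neutral control wells; inactive = the rest, any valid replicate at or below 250%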
ARNT TACC3 PPI – disruptors of ARNT/TACC3 protein interaction, primary screen, biochemical, AlphaScreen, single concentration; AlphaScreen His-ARNT PAS-B/GST-TACC3 binding, luminescence; TACC3 fragment carries E629A point mutation; inhibition, % at 9.99 µM; actives 0.66% (n = 390,000); AID 623870, 2012;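 active = mean inhibition of replicates at least 50% and at least half of replicates each reaching 50%; inconclusive = half or more replicates reach 50% but mean below 50%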
A1 inh – caspase 3/7 activation in MEF A1-2A-BIM cells, primary screen, A1 inhibitor project, cell-based, luminescence, HTS; Caspase-Glo 3/7 luminescence, 3 h; percent of clofoctol response, vehicle zero; caspase activation, % (no concentration beside the values); actives 0.066% (n = 330,000);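 active = over half of replicate activation scores above 10%, or exactly half above 10 with the replicate mean above 10; inconclusive = replicate mean below 10 yet half the replicates above 10; inactive = over half of replicates below 10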
aDG glyco up – activators of alpha-DG glycosylation, primary screen, uHTS, Pro5-aDG cells, AlphaScreen | alpha-DG glycosylation AlphaScreen (IIH6); 0% Pro5, 100% B10-LARGE cell signal | activation, % at 10 µM | actives 0.22% (n = 360,000) | AID 624168, 2012;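 active = activation of at least 8% versus controls, or a plate z-score of at least 8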;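 also: Pro5 are CHO cells carrying HIG-tagged alpha-DG that lacks glycosylation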
Each line names hits and unclear results; the compound was inactive in the other large screens. Most compounds without a hit are left out; they make up all but 1.8% or so of the library.

O=C(NCc1ccccc1F)C(c1ccccc1)c1ccccc1	none
CC[C@@H]1CC=C[C@H]2[C@H]1C(=O)N(Cc1ccccc1)[C@H]2c1ccoc1	Mot1-301 SUMO 679.4
CC(C)(C)c1ccc2c(c1)OC(C(=O)N/N=C\c1ccc[nH]1)CO2 (stereo unspecified)	A1 inh 24
Fc1ccccc1CNc1ccc(Cl)cc1	none
Cc1cc(C)c(Nc2cc(S(=O)(=O)O)c(N)c3c2C(=O)c2ccccc2C3=O)c(C)c1	ARNT TACC3 PPI 55 (no result: AI-2 QS mod)
N/C(=N\OC(=O)CCc1ccccc1)c1ccc(Br)cc1	none
COc1ccc(C(=O)Oc2cccc3cccnc23)cc1[N+](=O)[O-]	ARNT TACC3 PPI 56
CC1(C)CC(NC(=S)Nc2ccc(S(N)(=O)=O)cc2)CC(C)(C)N1	none
O=C(NCCNc1ccc([N+](=O)[O-])cc1C(F)(F)F)c1ccccc1F	none
C=CCn1c(CNc2ccccc2)nnc1SCC(=O)N/N=C/c1ccccc1O	ARNT TACC3 PPI active
S=C(Nc1ccc2nsnc2c1)N1CCCCC1	ARNT TACC3 PPI 29 (no result: AI-2 QS mod)
O=C(NNc1cccc(Cl)c1)c1cccnc1Cl	Mot1-301 SUMO 343.9
CC(C)C[C@@H](CN)NC(=O)c1nc[nH]c1C(=O)N[C@@H](Cc1ccccc1)C(=O)CNC[C@H](C)NC(=O)c1nc[nH]c1C(=O)N[C@@H](CC(C)C)C(=O)O	none (no result: AI-2 QS mod, Mot1-301 SUMO, A1 inh)
Cn1c(=O)cc(Cl)[nH]c1=O	none
O=C(NCc1cccc(F)c1)[C@@H]1[C@@H](CO)[C@@H]2Cn3c(cccc3=O)[C@H]1N2C(=O)c1cnccn1	ARNT TACC3 PPI active (no result: AI-2 QS mod, Mot1-301 SUMO, A1 inh, aDG glyco up)
Cc1cc(N2CCOCC2)nc2ccc(NC(=S)N3CCN(c4ccccc4)CC3)cc12	Mot1-301 SUMO 340
COc1cccc(COc2cc3ccccc3nc2C)c1	AI-2 QS mod -89
COc1ccc(S(=O)(=O)N2CCCCCC2)cc1NC(=O)CC1OC(=O)c2ccccc21 (stereo unspecified)	none
Cc1cc(-c2c(C)[nH]n(-c3ccc(Cl)cc3)c2=O)n[nH]1	ARNT TACC3 PPI 57
COc1ccccc1/C=C/C(=O)OCC(=O)NCc1ccco1	none (no result: ARNT TACC3 PPI)
CCCCn1c(N)c(S(=O)(=O)c2ccc(C)cc2)c2nc3ccccc3nc21	none
Cc1noc(C)c1C(=O)NCCc1c(C)[nH]c2ccccc12	Mot1-301 SUMO 296.1
CCCOc1ccc(C(=O)Nc2ccc(CN3CCOCC3)cc2)cc1	none
Cc1c(Cl)cccc1-c1ccc(CNCc2ccccn2)o1	ARNT TACC3 PPI 64
O=C1C=C(Nc2ccc(F)cc2)c2ccccc2C1=O	aDG glyco up 8.9 (no result: AI-2 QS mod)
CCn1cc(S(=O)(=O)NCc2ccc3c(c2)OCO3)cn1	none
COC(=O)C1=CN(C(C)C)C=C(C(=O)OC)C1c1cccc(OC)c1	none
O=C(NCC(O)c1ccc2ccccc2c1)c1c(F)cccc1F (stereo unspecified)	AI-2 QS mod -75
C[C@@H]1CN([C@@H](C)CO)C(=O)c2cc(-c3ccc(F)cc3)cnc2O[C@H]1CN(C)C(=O)c1ccc(F)cc1	none (no result: AI-2 QS mod, Mot1-301 SUMO, A1 inh, aDG glyco up)
O=C(NCCCN1CCOCC1)C(=O)c1c[nH]c2ccccc12	none (no result: AI-2 QS mod)
COc1ccc(OC)c(NC(=O)C2CCC(CNc3c(N4CCOCC4)c(=O)c3=O)CC2)c1 (stereo unspecified)	none
Cc1ccc(C)c(OCC(=O)NNC(=O)CSC(=S)N2CCCC2)c1	Mot1-301 SUMO 331.6
Cc1cc(C)nc(NC(=O)c2ccc(C)c(C)c2)n1	none
O=[N+]([O-])c1ccccc1S(=O)(=O)Nc1cccnc1	none
COC(=O)NNC(=O)COc1cc(C)ccc1C	none
CC(C)NC(=O)C(=O)NCc1ccccn1	none
Cc1cc(N2CCN(C)CC2)nc2ccc(NC(=O)CCC(=O)NCCc3ccc(Cl)cc3)cc12	none (no result: Mot1-301 SUMO, A1 inh)
COc1cc(NC(=O)COC(=O)CC(NC(C)=O)c2ccccc2)cc(OC)c1 (stereo unspecified)	Mot1-301 SUMO 352 (no result: ARNT TACC3 PPI)
CCS(=O)(=O)c1ncc(Cl)c(C(=O)Nc2ccc(S(=O)(=O)N(C)c3ccccc3)cc2)n1	A1 inh 13
O=C(NCCc1c[nH]c2ccccc12)c1cc(Cl)c2c(c1)OCO2	none
CSc1ccccc1NC(=O)CN(Cc1ccccc1)S(C)(=O)=O	Mot1-301 SUMO 287
O=C1COc2ccc(C(=O)COC(=O)Cc3ccc(F)cc3)cc2N1	AI-2 QS mod -81.8
O=C(O)C/C(=C\c1cc(Br)cs1)c1nc2ccccc2o1	none
O=C(Cn1cnc2ccccc2c1=O)Nc1ccc(N2CCOCC2)cc1	none
Cc1ccccc1NC1(C#N)C(=O)Nc2ccccc21 (stereo unspecified)	Mot1-301 SUMO 348 (no result: ARNT TACC3 PPI)
O=S(=O)(Nc1ccccc1)N1CCCCC1	none (no result: AI-2 QS mod, Mot1-301 SUMO, A1 inh)
Cc1cc(Cl)cc(C)c1OCCCCN1CCOCC1	Mot1-301 SUMO 283
CC(C)C(=O)NC(c1cccs1)c1cc([N+](=O)[O-])c2cccnc2c1O (stereo unspecified)	ARNT TACC3 PPI 60
CC(Oc1ccc2c3c(c(=O)oc2c1)CCCC3)C(=O)NCc1ccccn1 (stereo unspecified)	none
COc1ccc(OCCCN2CCCCCC2)cc1	ARNT TACC3 PPI 46.6
CC(C)C[C@H](N)c1nnc(S(=O)(=O)Cc2ccc(F)cc2)o1	AI-2 QS mod -88
O=C1CSC(=S)N1c1cccc(Br)c1	none
COC(=O)COc1ccc(S(=O)(=O)N2CCN(c3ccccc3)CC2)cc1	none
O=C(NCCc1ccccc1)c1c(F)cccc1F	A1 inh inconclusive
CC1(c2ccc(NC(=O)c3ccccc3F)cc2)CC1(Cl)Cl (stereo unspecified)	none
Cc1ccc2c(c1)c1nnc(SCC(=O)N3CCCc4ccccc43)nc1n2CC(=O)O	ARNT TACC3 PPI 67
CC(C)(C)OC(=O)C[C@H]1C/C=C\C[C@@H](CC(=O)N[C@H](CO)Cc2ccccc2)C(=O)N2CCC[C@H]2COC1=O	none (no result: AI-2 QS mod)
COc1ccc(CC(=O)Nc2ccc(S(=O)(=O)Nc3cc(C)on3)cc2)cc1	AI-2 QS mod -92
C=CC1=C(C(=O)O)N2C(=O)[C@@H](NC(=O)/C(=N\O)c3csc(N)n3)[C@H]2SC1 (stereo in doubt)	ARNT TACC3 PPI 64
c1ccc(CCNc2nc(-c3ccccn3)nc3ccccc23)cc1	ARNT TACC3 PPI 63.7
O=C(NCCOc1ccccc1)c1cc(C(=O)NCCOc2ccccc2)cc([N+](=O)[O-])c1	AI-2 QS mod -97
Cc1c(OC(C)C(=O)NCc2ccncc2)ccc2c3c(c(=O)oc12)CCCC3 (stereo unspecified)	none
O=C(COC(=O)CNC(=O)c1ccccc1Cl)NC1CCCC1	none (no result: AI-2 QS mod)
CCN(CC)c1ccc(N=Nc2nn(C)c(C)c2[N+](=O)[O-])cc1	none
